# Screening results from PubChem.
# miR122 inh: raises miR-122 sensor activity in Huh7 cells; AID 623901; 0.14% of 340,000 active; Huh7 psiCHECK-miR122 Renilla luciferase sensor, 48 h; activation, % at 12.5 µM;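 active = mean activation of 30% or more, with every replicate also reaching 30%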;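 note: 0% = median of neutral control wells and 100% = median of positive control wells; higher luciferase signal means stronger suppression of miR-122 activity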
# Numbers without * were called inactive. Shown is part of a subset that was picked to be rich in hits.
SMILES,miR122 inh
Cc1sc2ncnc(N/N=C/c3ccccc3O)c2c1C,36.5*
O=C1CC(Sc2nnnn2-c2ccccc2)C(=O)N1c1cccc(Cl)c1 (centres undefined),51.9*
COc1ccc(S(=O)(=O)N(C)C[C@H]2Oc3cc(C#CC4CC4)ccc3S(=O)(=O)N([C@H](C)CO)C[C@H]2C)cc1,-134.5
COc1ccc(C#Cc2ccc3c(c2)O[C@H](CN(C)C(=O)NC2CCCCC2)[C@H](C)CN([C@@H](C)CO)S3(=O)=O)cc1,6.2
CCCN(C)C[C@H]1Oc2cc(C#CCN(C)C)ccc2S(=O)(=O)N([C@@H](C)CO)C[C@H]1C,-3.9
C/C=C/c1cnc2c(c1)C(=O)N([C@@H](C)CO)C[C@@H](C)[C@H](CN(C)C(=O)c1cccnc1)O2,-1.1
COc1cccc(NC(=O)N(C)C[C@H]2Oc3ncc(C#Cc4cccnc4)cc3C(=O)N([C@@H](C)CO)C[C@@H]2C)c1,5.0
COc1ccc(C#Cc2ccc3c(c2)O[C@@H](CN(C)C(=O)NC2CCCCC2)[C@H](C)CN([C@H](C)CO)S3(=O)=O)cc1,-23.1
CO[C@H]1CN(C)C(=O)c2cc(NC(C)=O)ccc2OC[C@@H](C)N(C(=O)c2ccccc2)C[C@H]1C,-2.0
CN1C(=O)c2cc(NC(=O)c3ccc(C(F)(F)F)cc3)ccc2OC[C@H]2O[C@H](CC(=O)NCc3ccc4c(c3)OCO4)CC[C@H]21,33.3*
C[C@@H]1CN([C@@H](C)CO)C(=O)c2cc(/C=C/c3ccccc3)cnc2O[C@H]1CN(C)S(=O)(=O)c1ccc(F)cc1,2.6
CCC(=O)N(C)C[C@H]1Oc2ncc(-c3cccc(OC)c3)cc2C(=O)N([C@@H](C)CO)C[C@@H]1C,2.5
COCC#Cc1ccc2c(c1)O[C@H](CN(C)C(C)=O)[C@@H](C)CN([C@H](C)CO)S2(=O)=O,-3.2
C[C@H]1CN([C@@H](C)CO)S(=O)(=O)c2ccc(-c3cccc(C#N)c3)cc2O[C@H]1CN(C)C(=O)Nc1ccccc1F,-4.2
COCC#Cc1ccc2c(c1)O[C@H](CN(C)C(=O)COC)[C@H](C)CN([C@@H](C)CO)S2(=O)=O,13.4
COCC#Cc1cnc2c(c1)C(=O)N([C@H](C)CO)C[C@@H](C)[C@H](CN(C)C(=O)Nc1c(C)noc1C)O2,2.9
C[C@@H]1CN([C@@H](C)CO)S(=O)(=O)c2ccc(C#C[C@@H](C)O)cc2O[C@@H]1CN(C)C,5.9
CC(C)NC(=O)N(C)C[C@@H]1Oc2cc(-c3ccccc3)ccc2S(=O)(=O)N([C@H](C)CO)C[C@@H]1C,-0.1
CCC(=O)N(C)C[C@H]1Oc2cc(-c3cccc(C#N)c3)ccc2S(=O)(=O)N([C@@H](C)CO)C[C@H]1C,1.3
CCc1nc2sc(C)c(C)c2c(=O)n1CCO,34.7*
C[C@H]1CN([C@@H](C)CO)C(=O)c2cc(-c3cccnc3)cnc2O[C@H]1CN(C)C(=O)Nc1ccc(F)cc1,6.3
C[C@@H]1CN([C@@H](C)CO)S(=O)(=O)c2ccc(-c3ccncc3)cc2O[C@H]1CN(C)Cc1ccccn1,1.1
CCCNC(=O)N(C)C[C@H]1Oc2ncc(C#CC(C)C)cc2C(=O)N([C@H](C)CO)C[C@@H]1C,7.4
C[C@H]1CN([C@@H](C)CO)C(=O)c2cc(-c3ccc(C#N)cc3)cnc2O[C@H]1CN(C)C(=O)Nc1ccc(C(F)(F)F)cc1,37.0*
Cc1ccccc1NC(=O)Nc1ccc2c(c1)C(=O)N(C)[C@@H]1CC[C@H](CC(=O)NCC3CC3)O[C@@H]1CO2,46.7*
SMILES,miR122 inh
C[C@H](CO)N1C[C@H](C)[C@@H](CN(C)CC2CCOCC2)Oc2cc(C#C[C@@H](C)O)ccc2S1(=O)=O,-19.8
CCC(=O)Nc1ccc2c(c1)OC[C@H](C)N(C(=O)c1ccccc1F)C[C@H](C)[C@H](OC)CN(C)C2=O,-0.7
CCCNC(=O)N(C)C[C@H]1Oc2cc(C#CC(C)C)ccc2S(=O)(=O)N([C@H](C)CO)C[C@@H]1C,-44.0
CCCN(C)C[C@H]1Oc2cc(C#CC3(O)CCCC3)ccc2S(=O)(=O)N([C@H](C)CO)C[C@H]1C,-1.6
CC1CCN(CCc2nc3cc(NC(=O)Nc4ccccc4)ccc3n2C)CC1,30.9*
Cc1ccc(S(=O)(=O)N(C)C[C@H]2Oc3cc(-c4cccc(F)c4)ccc3S(=O)(=O)N([C@@H](C)CO)C[C@H]2C)cc1,-4.2
COCC#Cc1ccc2c(c1)O[C@@H](CN(C)Cc1cncnc1)[C@@H](C)CN([C@@H](C)CO)S2(=O)=O,-3.6
COc1cccc(C#Cc2ccc3c(c2)O[C@H](CN(C)C(=O)CN2CCOCC2)[C@H](C)CN([C@@H](C)CO)S3(=O)=O)c1,-28.5
C[C@H](CO)N1C[C@H](C)[C@H](CN(C)C(=O)c2cnccn2)Oc2ncc(C#Cc3ccccn3)cc2C1=O,6.8
